Compound activity as filed in PubChem BioAssay.
The list is not random: actives were taken first. Their share in the collection is about 19%.
HT1080 IDH1KD tx = toxicity to HT-1080 IDH1 knockdown cells (counter line) | Potency, µM (top dose mostly 46.1 µM), inactives show at the top dose activity, negative = toxicity, actives largely listed as cytotoxic | hit rate 2% among 360,000 | AID 686971 | HT-1080 IDH1 knockdown viability, ATP luminescence, 48 h;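 also: 0% = DMSO wells and -100% = cell-free medium wells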
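Viability of IDH1-knockdown HT-1080 fibrosarcoma cells was assessed by CellTiter-Glo after 48 h at 37 °C with titrated compound; concentration-effect curves were classified by fit quality and response size.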
DT40 TDP1 CPT = growth inhibition of DT40 Tdp1-/-;hTDP1 cells with camptothecin (screen for TDP1 inhibitors) | chicken DT40 Tdp1-/-;hTDP1 cells + 20 nM CPT, ATP luminescence, 48 h | Potency, µM (titrated, usually from 46.2 µM), inactives show at the highest dose activity change, negative = growth inhibition, most hits filed as inhibitors | hit rate 12% among 420,000; also: nearly all actives have a fitted effect of over 55% in size
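Chicken DT40 Tdp1-/- cells complemented with human TDP1, 400 cells/well, exposed to compounds plus 20 nM camptothecin for at least 48 h at 37 C; viability read as ATP content by CellTiter-Glo luminescence.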
KB-V1 cytotox = KB-V1 MDR subline cytotoxicity; KB-V1 MDR cells viability, CellTiter-Glo, 72 h; hit rate 3.4% among 400,000; Potency, µM (top dose mostly 46.1 µM), most hits filed as cytotoxic; AID 1347076; also: nearly all actives have a fitted effect of over 60% in size
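Potencies derive from concentration-effect curves fitted to normalized luminescence (CellTiter-Glo) of KB-V1 cells treated for 72 h at 37 degrees C in phenol-red-free DMEM containing 10% FBS.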
KB-3-1 tox = kills parental KB-3-1 adenocarcinoma cells | KB-3-1 viability, CellTiter-Glo ATP luminescence, 72 h | Potency, µM (doses to about 46.1 µM), usual class: cytotoxic | hit rate 1.4% among 400,000; also: nearly all actives have a fitted effect of over 60% in size
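Multi-concentration cytotoxicity screen in KB-3-1 cells grown in DMEM lacking phenol red with 10% FBS. After 72 h at 37 °C with compound, ATP-dependent luminescence was recorded.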
DT40 TDP1 no CPT = qHTS for Inhibitors of human tyrosyl-DNA phosphodiesterase 1 (TDP1): qHTS in cells in absence of CPT | AID 686978, 2013 | hit rate 15% among 420,000 | Potency, µM (doses to about 46.2 µM), for the others: top-dose activity change, negative = growth inhibition, usual class: inhibitors | DT40 Tdp1-/- hTDP1 cells, no CPT, ATP luminescence, 48 h; also: nearly all actives have a fitted effect of over 55% in size
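Chicken DT40 Tdp1-/- cells stably complemented with human TDP1 were seeded at 400 cells/well with DMSO in place of 20 nM camptothecin. After compound pinning, cells grew at least 48 hr at 37 °C; viability read by CellTiter-Glo luminescence.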
HT1080-NT tox = kills 2HG-producing HT-1080-NT fibrosarcoma cells; hit rate 1.6% among 360,000; Potency, µM (highest dose often 46.1 µM), without a hit: at the highest dose activity, negative = less viability, most hits filed as cytotoxic; HT-1080-NT fibrosarcoma viability, CellTiter-Glo ATP luminescence, 48 h;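 also: NT is the 2HG producing partner of a matched IDH1 knockdown line; 0% = DMSO-treated cells and -100% = media-only wells without cells; nearly all actives have a fitted effect of over 55% in size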
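Compounds were tested in concentration-response format on HT-1080-NT cells for 48 hours at 37 degrees C. Cell viability came from CellTiter-Glo luminescence; curves were classified by r2, response magnitude and activity.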
Numbers without * were called inactive; i = inactive; ? = inconclusive; . = no result given; [ ] = dose if it differs, or a comment. Calls follow the shape of the dose curve; as a rule, active = well fitted curve in the direction sought with a large enough effect; inconclusive = small, poorly fitted or top-dose-only effect, or another doubt; inactive = no such curve, though single readings can be large; an effect the other way counts as inactive or inconclusive. Unless noted, % is scaled to controls: 0 for no effect and ±100 for the full control effect; potency is read from the fitted curve at half-maximal effect.

SMILES	HT1080 IDH1KD tx	DT40 TDP1 CPT	KB-V1 cytotox	KB-3-1 tox	DT40 TDP1 no CPT	HT1080-NT tox
Cc1ccc2c(c1)N(C(=O)CCC(=O)Nc1ccccc1Cl)CC(C)O2 (configuration not stated)	-5%	?	i	i	?	2%
COc1ccc(CNC(=O)[C@H](C)NC(=O)[C@@H]2Cc3ccccc3CN2)cc1	12%	-15%	i	i	11%	11%
CCc1nc(SCC(=O)N2CCN(c3ccccc3)CC2)c2oc3ccccc3c2n1	-17%	26µM*	13µM*	i	21µM*	7%
CCNC(=O)C1CCCN(C(=O)c2ccc(-c3ccccc3)cc2)CC1 (configuration not stated)	17%	-13%	i	i	?	6%
CCc1nnc(NC(=O)CSc2nnc(C)n2-c2ccc(C)cc2)s1	5%	-3%	21µM*	i	-21%	8%
COc1cc(-c2oc3ccc(C)cc3c(=O)c2O)cc(OC)c1OC	.	5.8µM*	23µM*	?	?	.
Cc1ccc(S(=O)(=O)NNC(=O)NC23CC4CC(CC(C4)C2)C3)cc1	-9%	-2%	21µM*	i	?	-1%
Cc1cccc(Nc2nc(N)nc(CN3CCN(c4ccc(F)cc4)CC3)n2)c1	-27%	18µM*	?	?	16µM*	-6%
CC(C)(C)C(=O)NC1(C(F)(F)F)C(=O)Nc2c1c(=O)[nH]c(=O)n2-c1ccccc1 (configuration not stated)	.	9%	i	i	4%	.
CCOc1ccc(NC(=O)C(C)Oc2ccccc2C(=O)Nc2cccc(Cl)c2Cl)cc1 (configuration not stated)	-22%	?	i	i	18µM*	-17%
CN(Cc1cnn(-c2ccccc2)c1)C(=O)c1cccc(S(=O)(=O)N(C)c2ccccc2)c1	-19%	18µM*	?	i	16µM*	-18%
Cn1c(-c2ccc3ccccc3n2)[n+](C)c2ccccc21	?	3.3µM*	?	9.2µM*	3.7µM*	?
CN(C)C(=O)c1ccc(N=Nc2c(O)c3ccccc3[nH]c2=O)cc1	6.5µM*	21µM*	?	i	21µM*	5.8µM*
CCOC(=O)CSC1=C(C#N)C(c2ccc(C)s2)CC(=O)N1 (configuration not stated)	1.8µM*	5.2µM*	1.8µM*	5.2µM*	3.3µM*	0.71µM*
N#Cc1ccc(NC(=O)COc2ccccc2C(=O)Nc2ccccc2)cc1	.	11µM*	?	i	?	.
COc1ccc(NC(=O)Nc2ccc3nccnc3c2)cc1	-5%	26µM*	?	i	21µM*	-2%
O=C(Nc1ncc(Cc2ccccc2Cl)s1)c1ccc(-c2cccc([N+](=O)[O-])c2)o1	-6%	?	i	i	?	-12%
C/C(Cl)=C\Cn1c(NCCc2ccccc2)nc2c1c(=O)n(C)c(=O)n2C	12%	0.65µM*	?	i	0.82µM*	-1%
COc1cc(/C=N\Nc2nc3ccccc3[nH]2)cc(OC)c1OC	-20%	21µM*	5.8µM*	i	12µM*	-24%
COc1ccc(OC)c(CNC(=O)C2CCN(S(=O)(=O)c3cn(C)cn3)CC2)c1	.	-11%	.	.	2%	.
CCN(c1ccccc1)S(=O)(=O)c1ccc(Cl)c(C(=O)Nc2ccncc2)c1	-16%	?	?	i	12µM*	-2%
COC(=O)N1c2ccccc2C23[C@@H]4CN5CCC[C@]6(CCC12C(O)(C6)C4=O)[C@H]53	.	-15%[9.04 µM]	.	.	-15%[9.04 µM]	.
COc1ccc(-c2noc(-c3ccccc3C(=O)Nc3cccnc3)n2)cc1OC	1%	-22%	i	i	?	-2%
COc1ccc(-c2noc(-c3ccccc3C(=O)Nc3cccc(OC)c3)n2)cc1	1%[9.24 µM]	?	?	?	16µM*	-3%
Cc1ccc(Cn2c(=O)c3c(nc4n3CCN4c3cc(C)cc(C)c3)n(C)c2=O)cc1	.	0%	.	.	-12%	.
